PubChem BioAssay (Tox21)
“And” between values parts separate entries of the source, which are not always exact repeats. Identical values can stand only once. Records with an inconclusive call do not appear. More than one record can exist for a structure, and the calls need not agree. The source made the active and inactive calls. Unless noted, calls come from the whole dose curve; as a rule, active = well fitted curve in the direction sought with a large enough effect in the repeat runs; inconclusive = weak or mixed curves; inactive = no such curve, though single readings can be large; an effect the other way counts as inactive or inconclusive.

Key:
[1] = molecular target: Thyrotropin receptor (Homo sapiens) (UniProt P16473); assay: qHTS assay to identify small molecule antagonists of the thyroid stimulating hormone receptor (TSHR) signaling pathway (AID 1259385; calls by dose curve; note: nearly all actives have a fitted effect of over 20% in size)
Chain of Thyrotropin receptor (Homo sapiens) (P16473 whole entry, looked up): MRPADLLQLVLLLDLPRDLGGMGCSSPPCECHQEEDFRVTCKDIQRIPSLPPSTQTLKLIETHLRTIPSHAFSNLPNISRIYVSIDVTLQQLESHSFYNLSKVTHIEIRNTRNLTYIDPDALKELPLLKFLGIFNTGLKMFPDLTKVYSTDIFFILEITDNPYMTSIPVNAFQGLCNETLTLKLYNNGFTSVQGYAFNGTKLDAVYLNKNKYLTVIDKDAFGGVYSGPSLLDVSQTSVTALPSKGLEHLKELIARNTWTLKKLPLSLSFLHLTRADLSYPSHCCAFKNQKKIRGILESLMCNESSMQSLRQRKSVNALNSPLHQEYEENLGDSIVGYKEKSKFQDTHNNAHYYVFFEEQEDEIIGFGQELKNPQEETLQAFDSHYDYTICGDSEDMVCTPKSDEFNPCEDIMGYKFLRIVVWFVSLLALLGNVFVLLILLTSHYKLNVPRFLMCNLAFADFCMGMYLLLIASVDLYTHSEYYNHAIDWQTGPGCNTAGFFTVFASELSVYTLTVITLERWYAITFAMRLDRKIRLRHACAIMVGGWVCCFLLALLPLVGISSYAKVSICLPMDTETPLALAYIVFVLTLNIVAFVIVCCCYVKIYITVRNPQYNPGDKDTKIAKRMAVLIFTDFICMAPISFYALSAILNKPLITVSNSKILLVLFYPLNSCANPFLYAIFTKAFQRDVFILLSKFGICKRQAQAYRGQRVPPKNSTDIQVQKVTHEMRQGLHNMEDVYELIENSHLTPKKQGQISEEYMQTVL
Summary of the method: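 Antagonist mode: compound-treated TSHR-expressing HEK293 cells were stimulated with 1.5 ng/mL TSH (final) in presence of Ro20-1724 for 30 min at RT. HTRF cAMP detection after 1 h; each compound tested at 15 concentrations, triplicate.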

[2] = qHTS assay to identify small molecule agonists of the estrogen receptor alpha (ER-alpha) signaling pathway in the presence of an antagonist - cell viability counter screen (AID 1259386);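 note: series mostly up to about 92 µM; cells exposed to compounds for 22 h at 37 °C before the viability read; nearly all actives have a fitted effect of over 30% in size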
Summary of the method: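 Steps: 5-day stripped-FBS culture; seed and incubate 24hr; add ICI-182,780 (10.0nM final); pin 15-point compound titration; incubate 22hr at 37C; add CellTiter-Fluor at 21hr; read fluorescence.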

[3] = molecular target: Progesterone receptor (Homo sapiens) (UniProt P06401); assay: qHTS assay to identify small molecule agonists of the progesterone receptor (PR) signaling pathway (AID 1346784; calls by dose curve; note: nearly all actives have a fitted effect of over 30% in size)
Chain of Progesterone receptor (Homo sapiens) (P06401 whole entry, looked up): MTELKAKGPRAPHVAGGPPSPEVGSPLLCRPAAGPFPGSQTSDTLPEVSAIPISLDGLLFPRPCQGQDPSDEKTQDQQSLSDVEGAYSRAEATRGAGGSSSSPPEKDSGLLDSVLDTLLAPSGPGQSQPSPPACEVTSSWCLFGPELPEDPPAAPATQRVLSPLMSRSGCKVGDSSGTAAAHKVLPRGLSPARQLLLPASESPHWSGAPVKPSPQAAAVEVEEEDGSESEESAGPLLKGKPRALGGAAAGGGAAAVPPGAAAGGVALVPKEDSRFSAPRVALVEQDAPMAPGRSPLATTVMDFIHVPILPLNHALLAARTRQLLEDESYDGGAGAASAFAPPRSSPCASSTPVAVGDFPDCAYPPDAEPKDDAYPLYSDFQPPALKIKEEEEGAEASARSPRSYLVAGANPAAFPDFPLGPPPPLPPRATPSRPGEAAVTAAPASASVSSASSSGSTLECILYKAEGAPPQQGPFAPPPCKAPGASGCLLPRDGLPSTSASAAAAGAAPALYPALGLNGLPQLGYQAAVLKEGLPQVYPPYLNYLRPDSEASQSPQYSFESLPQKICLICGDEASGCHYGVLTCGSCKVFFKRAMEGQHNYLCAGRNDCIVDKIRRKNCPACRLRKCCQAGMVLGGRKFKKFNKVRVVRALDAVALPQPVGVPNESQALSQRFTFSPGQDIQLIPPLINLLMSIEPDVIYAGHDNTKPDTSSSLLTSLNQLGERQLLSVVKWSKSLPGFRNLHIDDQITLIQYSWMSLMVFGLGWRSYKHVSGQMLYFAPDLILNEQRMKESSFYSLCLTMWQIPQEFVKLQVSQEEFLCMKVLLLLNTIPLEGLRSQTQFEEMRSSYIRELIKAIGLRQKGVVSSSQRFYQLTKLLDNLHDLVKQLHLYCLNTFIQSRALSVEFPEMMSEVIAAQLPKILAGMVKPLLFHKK
Summary of the method: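 Reporter assay, GripTite PR-UAS-bla HEK 293T cells: 16 hr exposure to DMSO-dissolved compounds at 37C, 5% CO2, in steroid-depleted (2% charcoal-stripped FBS) medium; beta-lactamase measured by FRET fluorescence.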

[4] = qHTS assay to identify small molecule antagonists of the progesterone receptor (PR) signaling pathway - cell viability counter screen (AID 1346798); note: nearly all actives have a fitted effect of over 50% in size; note: potency is the fitted concentration of half-maximal effect
Summary of the method: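 In the same plates used for the beta-lactamase readout, cell viability of compound- and R5020-treated PR-UAS-bla HEK293T cells (16 hr, 37C) was assessed by CellTiter-Glo luminescence.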

[5] = qHTS assay to identify small molecule agonists of the progesterone receptor (PR) signaling pathway - cell viability counter screen (AID 1346799; calls by dose curve; note: nearly all actives have a fitted effect of over 45% in size)
Summary of the method: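 Multiplexed viability read: CellTiter-Glo luminescence, 30 min RT, following LiveBLAzer FRET measurement on PR-UAS-bla HEK293T cells exposed to compounds 16 hr.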

[6] = qHTS assay to identify small molecule antagonists of the TGF-beta/Smad signaling pathway - cell viability counter screen (AID 1346824); note: nearly all actives have a fitted effect of over 50% in size
Summary of the method: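 Cytotoxicity counter-screen run in the same wells as the beta-lactamase Smad reporter read: CellTiter-Glo luminescence after 30 min at room temperature. HEK 293T SBE-bla cells had 5 hr compound exposure at 37 C with TGF-beta1 (0.25 ng/mL stock).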

[7] = qHTS assay to identify small molecule agonists of the TGF-beta/Smad signaling pathway - cell viability counter screen (AID 1346829); note: top concentration of the series differs between compounds; nearly all actives have a fitted effect of over 45% in size
Summary of the method: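 Tox21 qHTS format: SBE-bla HEK 293T cells treated with DMSO-dissolved compounds for 5 hr; CellTiter-Glo luminescence after 30 min at room temperature.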

[8] = qHTS assay to identify small molecule agonists of the TGF-beta/Smad signaling pathway (AID 1346859; active = well fitted activation curve with a large enough effect in the signal ratio in the repeat runs, not every such curve was filed as active; the % refers to the signal ratio; note: series mostly up to about 77 µM)
Summary of the method: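 Screening used HEK 293T SBE-bla cells at 4,000/well. Test agents: 5 hr, 37 C. Detection: FRET substrate, 2 hr RT, then excitation 405 nm with emissions at 460 and 530 nm.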

[9] = Human pregnane X receptor (PXR) small molecule agonists, qHTS cell viability counter screen (AID 1346977); note: nearly all actives have a fitted effect of over 50% in size; note: potency is the fitted concentration of half-maximal effect
Summary of the method: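 In each well, the PXR reporter HepG2 line was checked for viability: CellTiter-Fluor reagent added 23hr post-dosing, fluorescence read after 1hr incubation at 37C.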

[10] = Caspase-3/7 induction in HepG2 cells by small molecules, qHTS assay (AID 1346978); note: nearly all actives have a fitted effect of over 15% in size
Summary of the method: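 Caspase-3/7 induction was measured by Caspase-Glo 3/7 luminescence (30 min, room temperature) after a 17 hr compound exposure of wild-type HepG2 cells seeded at 2,000 per well and pre-incubated 5 hr.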

[11] = Caspase-3/7 induction in CHO-K1 cells by small molecules, qHTS cell viability counter screen (AID 1346979); note: nearly all actives have a fitted effect of over 35% in size; note: potency is the fitted concentration of half-maximal effect
Summary of the method: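 Following a 5hr settling period, CHO-K1 cells at 1,500 per well received DMSO-dissolved compounds. Cell viability was quantified 16hr later by CellTiter-Fluor fluorescence, measured after 1hr with reagent at 37C.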

[12] = Caspase-3/7 induction in CHO-K1 cells by small molecules, qHTS assay (AID 1346980); note: nearly all actives have a fitted effect of over 15% in size
Summary of the method: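 Luminescent Caspase-Glo 3/7 read (30min, room temperature) quantified apoptosis induction. Cells were wild-type CHO-K1, treated with compound for 17hr at 37 C and 5% CO2.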

[13] = Caspase-3/7 induction in HepG2 cells by small molecules, qHTS cell viability counter screen (AID 1346981); note: nearly all actives have a fitted effect of over 30% in size; note: potency is the fitted concentration of half-maximal effect
Summary of the method: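 The parent HepG2 line is plated at 2,000 cells per well and rested 5 hr before compound pinning from DMSO stocks. Following a 16-hr treatment at 37 C, a fluorogenic live-cell substrate (CellTiter-Fluor) reports viability after 1 hr.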

[14] = molecular target: Nuclear receptor subfamily 1 group I member 2 (Homo sapiens) (UniProt O75469); assay: Human pregnane X receptor (PXR) small molecule agonists, qHTS assay (AID 1346982); note: nearly all actives have a fitted effect of over 35% in size; note: potency is the fitted concentration of half-maximal effect
Chain of Nuclear receptor subfamily 1 group I member 2 (Homo sapiens) (O75469 whole entry, looked up): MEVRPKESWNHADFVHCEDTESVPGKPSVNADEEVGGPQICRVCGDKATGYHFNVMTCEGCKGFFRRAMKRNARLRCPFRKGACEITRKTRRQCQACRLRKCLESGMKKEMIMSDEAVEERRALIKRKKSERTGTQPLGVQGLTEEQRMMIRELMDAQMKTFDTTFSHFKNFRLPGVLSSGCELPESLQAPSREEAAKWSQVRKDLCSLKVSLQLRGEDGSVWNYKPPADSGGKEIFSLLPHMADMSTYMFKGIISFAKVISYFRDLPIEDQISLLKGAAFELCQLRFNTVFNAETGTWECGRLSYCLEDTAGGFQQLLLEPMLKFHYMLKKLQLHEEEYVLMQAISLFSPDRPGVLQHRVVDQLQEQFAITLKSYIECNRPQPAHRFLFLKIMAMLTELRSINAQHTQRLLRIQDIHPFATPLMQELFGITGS
Summary of the method: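 After plating in 5% charcoal-stripped FBS and a 5 hr rest, PXR-Luc HepG2 cells received compounds in DMSO. Following 24 hr at 37 C, ONE-Glo was added and light output read.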

[15] = molecular target: Nuclear receptor subfamily 1 group I member 2 (Rattus norvegicus) (UniProt Q9R1A7); assay: Rat pregnane X receptor (rPXR) activation by small molecules, qHTS assay (AID 1346983); conditions: rPXR luciferase reporter cells, One-Glo luminescence, 24 h; stronger effect = higher value; note: nearly all actives have a fitted effect of over 20% in size
Chain of Nuclear receptor subfamily 1 group I member 2 (Rattus norvegicus) (Q9R1A7 whole entry, looked up): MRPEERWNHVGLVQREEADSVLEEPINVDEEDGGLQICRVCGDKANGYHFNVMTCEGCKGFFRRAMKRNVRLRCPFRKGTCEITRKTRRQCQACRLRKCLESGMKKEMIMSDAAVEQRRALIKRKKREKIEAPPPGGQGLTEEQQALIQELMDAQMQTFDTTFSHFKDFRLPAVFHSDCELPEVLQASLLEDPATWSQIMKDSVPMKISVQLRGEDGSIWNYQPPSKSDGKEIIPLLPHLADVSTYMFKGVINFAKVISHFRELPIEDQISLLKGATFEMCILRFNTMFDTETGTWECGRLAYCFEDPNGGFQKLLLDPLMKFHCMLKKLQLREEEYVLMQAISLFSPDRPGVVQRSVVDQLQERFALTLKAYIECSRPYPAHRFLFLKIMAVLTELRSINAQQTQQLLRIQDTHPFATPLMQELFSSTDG
Summary of the method: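 Luminescent readout (One-Glo luciferase, 30 min room temperature) followed 24 hr compound treatment at 37 C of rPXR cells plated 2,000 per well and preincubated 5hr; qHTS format with compounds delivered in DMSO.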

[16] = molecular target: Nuclear receptor subfamily 1 group I member 2 (Homo sapiens) (UniProt O75469); assay: CYP3A4 induction through human pregnane X receptor (PXR) by small molecules, qHTS assay (AID 1346984); note: nearly all actives have a fitted effect of over 40% in size
Summary of the method: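 Human PXR activation is tracked via CYP3A4 promoter-luciferase in DPX-2 (HepG2) cells. Compounds treat cells for 24hr at 37C, and luminescence is read after One-Glo.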

[17] = molecular target: Nuclear receptor subfamily 1 group I member 2 (Homo sapiens) (UniProt O75469); assay: Human pregnane X receptor (PXR) activation by small molecules, qHTS assay (AID 1346985); note: nearly all actives have a fitted effect of over 40% in size
Summary of the method: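 DPX-2 cells (HepG2 co-transfected with a PXR response element and a CYP3A4-promoter luciferase construct) were seeded at 2,000 per well, rested 5 hr at 37C, then exposed to DMSO-dissolved compounds for 24 hr. Activation was read as luciferase luminescence.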

[18] = molecular target: Thyrotropin-releasing hormone receptor (Homo sapiens) (UniProt P34981); assay: qHTS assay to identify small molecule antagonists of the thyrotropin-releasing hormone receptor (TRHR) signaling pathway (AID 1346877; active = well fitted inhibition curve with a large enough effect in the repeat runs, not every such curve was filed as active; note: potency is the fitted concentration of half-maximal effect)
Chain of Thyrotropin-releasing hormone receptor (Homo sapiens) (P34981 whole entry, looked up): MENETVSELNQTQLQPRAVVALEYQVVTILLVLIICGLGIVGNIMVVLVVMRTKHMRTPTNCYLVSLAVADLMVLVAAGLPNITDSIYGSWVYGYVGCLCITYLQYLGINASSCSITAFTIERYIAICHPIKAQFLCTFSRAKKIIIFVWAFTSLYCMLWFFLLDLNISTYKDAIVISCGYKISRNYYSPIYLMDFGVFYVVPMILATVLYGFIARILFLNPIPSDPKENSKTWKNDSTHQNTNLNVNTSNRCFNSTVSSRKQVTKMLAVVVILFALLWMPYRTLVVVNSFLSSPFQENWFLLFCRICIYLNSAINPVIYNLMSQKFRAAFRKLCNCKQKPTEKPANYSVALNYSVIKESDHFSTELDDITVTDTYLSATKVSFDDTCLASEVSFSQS
Summary of the method: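 Human TRHR in HEK293 cells; inhibition of the intracellular calcium rise triggered by 1 nM TRH was followed by fluorescence over 3 min. Compounds were run at 15 concentrations, three replicates each.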

[19] = molecular target: Thyrotropin-releasing hormone receptor (Homo sapiens) (UniProt P34981); assay: qHTS assay to identify small molecule agonists of the thyrotropin-releasing hormone receptor (TRHR) signaling pathway (AID 1346891; calls by dose curve; note: series mostly up to about 58 µM)
Summary of the method: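 Readout was intracellular calcium fluorescence in TRHR-Hek293 cells. Cells were incubated 18 h, dye-loaded 2 h at 37 °C, and treated with compound in agonist mode.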

[20] = molecular target: Progesterone receptor (Homo sapiens) (UniProt P06401); assay: qHTS assay to identify small molecule antagonists of the progesterone receptor (PR) signaling pathway (AID 1346795; active = well fitted inhibition curve with a large enough effect in the signal ratio in the repeat runs, not every such curve was filed as active; the % refers to the signal ratio; note: potency is the fitted concentration of half-maximal effect)
Summary of the method: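 Stimulus R5020 at 1 nM final; cells HEK293T PR-UAS-bla; medium with 2% charcoal-stripped FBS; compound exposure 16 hr at 37C, 5% CO2; detection by FRET beta-lactamase substrate, 2 hr, room temperature.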
% is set by controls: 0 for no effect and ±100 for the full control effect.

COc1cccc([C@@]2(O)CCCC[C@@H]2CN(C)C)c1
inactive: outcome [1] | Potency [2] | Potency [3] | Potency [4] | Potency [5] | outcome [6] | Potency [7] | outcome [8] | Potency [9] | outcome [10] | Potency [11] | outcome [12] | Potency [13] | Potency [14] | max activation [15] -2.97% | Potency [16] | Potency [17]

COC1=CC(=O)O[C@@H](/C=C/c2ccccc2)C1
active: Potency [14] 24.7 µM
inactive: outcome [1] | Potency [2] | Potency [3] | Potency [4] | Potency [5] | outcome [6] | Potency [7] | Potency [9] | outcome [10] | outcome [12] | Potency [13]

ClC(Cl)(Cl)Cl
inactive: outcome [1] | Potency [2] | Potency [3] | Potency [4] | Potency [5] | outcome [6] | outcome [8] | Potency [18] | outcome [19] | Potency [9] | outcome [10] | Potency [11] | outcome [12] | Potency [13] | max activation [15] -2.8% | Potency [16] | Potency [17]

c1ccc2c(c1)CCNC2
inactive: outcome [1] | Potency [2] | Potency [3] | Potency [4] | Potency [5] | outcome [6] | Potency [7] | outcome [8] | Potency [18] | outcome [19] | Potency [9] | outcome [10] | Potency [11] | outcome [12] | Potency [13] | Potency [14]

C=CCCC#N
inactive: outcome [1] | Potency [2] | Potency [3] | Potency [4] | Potency [5] | outcome [6] | Potency [7] | outcome [8] | Potency [18] | outcome [19] | Potency [9] | outcome [10] | Potency [11] | outcome [12] | Potency [13] | Potency [14]

COc1cccc(C=O)c1
inactive: outcome [1] | Potency [2] | Potency [3] | Potency [4] | Potency [5] | outcome [6] | Potency [7] | outcome [8] | Potency [18] | outcome [19] | Potency [9] | outcome [10] | Potency [11] | Potency [13] | Potency [14]

CCCOC(=O)Cc1ccc(OCC(=O)N(CC)CC)c(OC)c1
inactive: outcome [1] | Potency [2] | Potency [3] | Potency [4] | Potency [5] | outcome [6] | Potency [7] | outcome [8] | Potency [18] | outcome [19] | Potency [9] | outcome [10] | Potency [13]
active: Potency [14] 15 µM

CCOC(=O)C(Cl)Cc1cc(-n2nc(C)n(C(F)F)c2=O)c(F)cc1Cl (configuration not stated)
inactive: outcome [1] | Potency [2] | Potency [3] | Potency [4] | Potency [5] | outcome [6] | Potency [7] | outcome [8] | Potency [18] | outcome [19] | Potency [9] | outcome [10] | outcome [12] | Potency [13] | Potency [14]

CC(C)[N+](C)(CCC(C(N)=O)(c1ccccc1)c1ccccc1)C(C)C
inactive: outcome [1] | Potency [2] | Potency [3] | Potency [4] | Potency [5] | outcome [6] | Potency [7] | outcome [8] | Potency [18] | outcome [19] | Potency [9] | outcome [10] | Potency [11] | outcome [12] | Potency [13] | max activation [15] 0.796% | Potency [16] | Potency [17]

O=S1(=O)OCCO1
inactive: outcome [1] | Potency [2] | Potency [3] | Potency [4] | Potency [5] | outcome [6] | Potency [7] | outcome [8] | Potency [18] | outcome [19] | Potency [9] | outcome [10] | Potency [11] | outcome [12] | Potency [13] | Potency [14]

O=C1C2CC=CCC2C(=O)N1SC(Cl)(Cl)Cl (configuration not stated)
inactive: outcome [1] | Potency [2] | Potency [3] | outcome [6] | outcome [8] | outcome [19] | outcome [10] | outcome [12] | Potency [14] | max activation [15] -17% | Potency [16] | Potency [17]
inactive and 21.3 µM (active): Potency [9]
inactive and 33.3 µM (active): Potency [18]
inactive and 60.1 µM (active): Potency [13]
inactive and 42.6 µM (active): Potency [20]
active: Potency [11] 68.3 µM and 12 µM

CCCCCCCCBr
inactive: outcome [1] | Potency [2] | Potency [3] | Potency [4] | Potency [5] | outcome [6] | Potency [7] | outcome [8] | Potency [18] | outcome [19] | Potency [9] | outcome [10] | Potency [11] | Potency [13] | Potency [14]

O=C(O)C(Br)(Br)Br
inactive: outcome [1] | Potency [2] | Potency [3] | Potency [4] | Potency [5] | outcome [6] | Potency [7] | outcome [8] | Potency [18] | outcome [19] | Potency [9] | outcome [10] | Potency [11] | outcome [12] | Potency [13] | Potency [14]

CON(C)C(=O)Nc1ccc(Br)cc1
inactive: outcome [1] | Potency [2] | Potency [3] | Potency [4] | outcome [6] | Potency [7] | outcome [8] | Potency [18] | outcome [19] | Potency [9] | outcome [10] | Potency [11] | outcome [12] | Potency [13]
active: Potency [14] 38.6 µM

CNC(=O)Oc1cc(C)c(N(C)C)c(C)c1
inactive: outcome [1] | Potency [2] | Potency [3] | Potency [4] | Potency [5] | outcome [6] | Potency [7] | outcome [8] | Potency [18] | outcome [19] | Potency [9] | outcome [10] | Potency [13]
active: Potency [14] 30.6 µM

C=CCC1(C(C)CC)C(=O)NC(=O)NC1=O (configuration not stated)
inactive: outcome [1] | Potency [2] | Potency [3] | Potency [4] | Potency [5] | outcome [6] | Potency [7] | outcome [8] | Potency [9] | outcome [10] | outcome [12] | Potency [13]

C=C1CC[C@@]2(O)[C@H]3Cc4ccc(O)c5c4[C@@]2(CCN3CC2CC2)[C@H]1O5
active: Potency [4] 2.98 µM
inactive: outcome [1] | Potency [2] | Potency [3] | Potency [5] | outcome [6] | outcome [8] | Potency [18] | outcome [19] | Potency [9] | outcome [10] | Potency [11] | Potency [13] | Potency [14] | max activation [15] 0.729% | Potency [16] | Potency [17]
